This is a sample that favours compounds with a hit; in the whole collection about 1.7% have one here.
HEK293 tox: cytotoxicity in counter-screen for GLP-1R inverse agonists; HEK293 cAMP-luciferase reporter cells, luminescence, 24 h; Potency, µM (top dose mostly 38.3 µM), for the others: at the highest dose activity change, negative = inhibition, hits mostly inhibitors; actives 0.13% (n = 410,000);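 note: loss of luciferase light is scored as toxicity; % is set by controls: 0 for no effect and ±100 for the full control effect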
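Compound-treated cells are incubated 24 hr at 37 deg C under 5% CO2 after a 12 hour attachment period, then luciferase detection reagent is added and luminescence is measured following 12 min at room temperature; lowered signal indicates toxicity.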
PTHR1 ag: agonists of human PTHR1 parathyroid hormone receptor; HEK293 GP2 PTHR1 cells, GloSensor cAMP luminescence, 1 h; Q03431; Potency, µM (titrated, usually from 115 µM), without a hit: at the top dose activation, most hits filed as activators; actives 0.075% (n = 410,000); note: nearly all actives have a fitted effect of over 55% in size
Target sequence (Q03431 whole entry, looked up): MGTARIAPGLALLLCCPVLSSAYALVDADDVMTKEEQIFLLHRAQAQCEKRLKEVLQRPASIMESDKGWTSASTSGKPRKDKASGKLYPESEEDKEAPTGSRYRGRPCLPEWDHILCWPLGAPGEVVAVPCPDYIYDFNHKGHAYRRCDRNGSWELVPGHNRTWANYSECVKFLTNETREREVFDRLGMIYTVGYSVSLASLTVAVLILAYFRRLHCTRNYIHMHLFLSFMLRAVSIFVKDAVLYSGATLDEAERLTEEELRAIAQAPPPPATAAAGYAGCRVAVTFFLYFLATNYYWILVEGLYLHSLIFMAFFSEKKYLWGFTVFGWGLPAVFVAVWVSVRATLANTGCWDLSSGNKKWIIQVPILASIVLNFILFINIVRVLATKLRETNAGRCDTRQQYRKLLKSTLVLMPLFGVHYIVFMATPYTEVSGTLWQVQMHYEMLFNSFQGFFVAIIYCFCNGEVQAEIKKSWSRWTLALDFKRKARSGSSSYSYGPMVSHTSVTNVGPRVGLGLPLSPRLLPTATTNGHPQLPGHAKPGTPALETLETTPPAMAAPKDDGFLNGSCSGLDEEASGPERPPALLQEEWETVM
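HEK-293-derived GP2 cells expressing PTHR1 and a GloSensor cAMP reporter, 3,000/well, plated overnight, given luciferin plus IBMX (each 0.5 mM as added) for 1 h at 37 °C, then compound for 1 h at 37 °C. Luminescence was read after 15 min at room temperature.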
GLP1R ag: agonists of human GLP-1 receptor | P43220 | HEK293 GLP-1R CRE-luciferase, luminescence, 4-6 h; cells express a hypersensitive GLP-1R form | Potency, µM (highest dose often 45.6 µM), inactives show at the highest dose activation, hits mostly activators | actives 0.007% (n = 380,000); note: % of control where 0% means no effect
GLP1R inv ag: inverse agonists of human GLP-1 receptor. AID 624417. HEK293 GLP-1R CRE-luciferase, luminescence, 24 h; GLP-1R form is constitutively active. Potency, µM (titrated, usually from 38.3 µM), for inactives: at the highest dose activity change, negative = inhibition, most hits filed as inhibitors. actives 1.6% (n = 410,000). P43220; note: % is set by controls: 0 for no effect and ±100 for the full control effect; nearly all actives have a fitted effect of over 55% in size
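Inverse agonists were sought by their lowering of basal cAMP reporter luciferase output in HEK293 cells stably carrying constitutively active human GLP-1R, after 24 h compound treatment.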
The depositor's hits bear a star; i = inactive; u = inconclusive; x = not tested or not shown; [ ] = another dose, or the depositor's remark. Calls come from the whole dose curve; as a rule, active = well fitted curve in the direction sought with a large enough effect; inconclusive = small, poorly fitted or top-dose-only effect, or another doubt; inactive = no such curve, though single readings can be large; an effect the other way counts as inactive or inconclusive. Potency is the fitted concentration of half-maximal effect.

SMILES	HEK293 tox	PTHR1 ag	GLP1R ag	GLP1R inv ag
CCOc1ccccc1-c1noc(CSc2nnc(-c3ccncc3)n2-c2ccc(F)cc2)n1	1.0%	-1.3%	x	10.7%
CC(C)COc1ccc(C(=O)N2CCCCC2CCN2CCOCC2)cc1 (centres undefined)	1.2%	-17.8%	x	2.8%
OC(COc1cccc2ccccc12)CN1CCN(c2ccccc2Cl)CC1 (centres undefined)	u	-19.3%	26.1%	u
CCCNC(=O)C1(C)CCCN(Cc2ccccc2Cl)C1 (centres undefined)	0.4%	i	17.6%	-15.0%
CCOC(=O)N1CCC(NC(=O)c2ccc3c(c2)N(Cc2ccc(F)cc2)C(=O)c2ccccc2S3(=O)=O)CC1	-8.1%	i	x	u
Cc1ccc(-c2cnc(C3CC3)o2)cc1S(=O)(=O)Nc1ccc(F)cc1Cl	-1.8%	-23.1%	x	u
OCCN(CCO)c1ccc2ccccc2c1	-4.2%	-20.3%	0.9%	-26.4%
OC(c1ccccc1)(c1nc(/C=C/c2ccc(C(F)(F)F)cc2)cs1)C(F)(F)F (centres undefined)	u	-6.4%	-2.0%	7.94µM*
Cc1nn(CCC(=O)NCc2cccc(Br)c2)c(=O)c2nn(-c3ccccc3)c(C)c12	4.0%	-3.5%	x	-9.5%
Cc1nn(Cc2c(F)c(F)c(F)c(F)c2F)c(C)c1NC(=O)c1ccc(COc2ccccc2Cl)cc1	-15.3%	-13.7%	0.8%	-7.8%
OCC1OC([S-])[C@H](O)C(O)C1O.[Au+] (some centres undefined)	x	x	-2.7%	x
Cc1ccc(-c2cc(C(=O)Nc3nccs3)c3ccccc3n2)o1	27.7%	-13.1%	-19.9%	10µM*
CC(C)c1ccc(-c2nn(-c3ccccc3)cc2C2C(C#N)=C(N)OC3=C2C(=O)CC(C)(C)C3)cc1 (centres undefined)	-30.0%	i	-11.2%	12.6µM*
CCOc1ccccc1NC(=O)Nc1cc(C(=O)NCc2ccc(C)cc2)ccc1N1CCCC1	-10.2%	i	x	0.5%
O=c1c2c(nc(NCCO)n1CC1CCCCC1)-c1ccccc1CC21CCCC1	u	i	0.9%	3.98µM*
Fc1ccc(Cc2cn3cc(-c4ccccc4)nc3s2)cc1	-6.9%	-38.7%	-4.7%	5.62µM*
Cc1ccc(OCc2nnc(SCC(=O)C(C)(C)C)n2Cc2ccco2)cc1	13.8%	-10.6%	12.8%	2µM*
CCN1CCCC1CNC(=O)c1ccc(Sc2ccc(F)cc2)c([N+](=O)[O-])c1 (centres undefined)	3.1%	i	10.4%	u
Cc1ccc(C2c3[nH]c4ccccc4c3CCN2C(=O)c2ccccc2Br)cc1 (centres undefined)	-9.4%	i	x	u
Cc1ccc(O)c2ncccc12	x	x	5.4%	x
Cc1cccc2[nH]c3c(N4CC=C(c5ccc(F)cc5)CC4)ncnc3c12	-56.5%	-94.0%	-1.0%	10µM*
Cc1cc(C)cc(NC(=O)Nc2cc(S(=O)(=O)N(C)C)ccc2C)c1	5.6%	i	11.8%	10µM*
COc1ccccc1N1CCN(c2ncnc3c2cnn3-c2cc(Cl)ccc2C)CC1	0.3%	-42.9%	x	1.1%
COC(=O)C1=C(C)N(c2ccc(OC)cc2)C(C)=C(C(=O)OC)C1c1ccccc1	-9.0%	-37.6%	-1.8%	8.91µM*
CCCCS(=O)(=O)CC(O)CSc1nc(-c2ccc(C)cc2)cc(-c2ccccc2)c1C#N (centres undefined)	18.2%	i	x	u
SMILES	HEK293 tox	PTHR1 ag	GLP1R ag	GLP1R inv ag
Cc1ccc(-c2nc(SCC(=O)Nc3cc(S(=O)(=O)N4CCCCC4)ccc3Cl)n[nH]2)cc1	u	-32.7%	13.6%	10µM*
O=C1[C@H]2[C@@H](c3ccccc3)N[C@]3(CCCN(Cc4ccc(C(F)(F)F)cc4)C3=O)[C@H]2C(=O)N1Cc1ccccc1	-0.5%	-45.5%	-3.9%	11.2µM*
Cc1ccc(S(=O)(=O)N(CC(=O)N/N=C/c2ccco2)c2cc(Cl)cc(Cl)c2)cc1	u	-7.5%	3.8%	6.31µM*
Cc1ccc(CCNC(=O)c2ccc(Cn3c(=O)c4cccn4c4cccnc43)cc2)cc1	-3.7%	-8.0%	x	18.9%
CCOC(=O)NNc1ccc(N(CC)CC(C)O)nn1 (centres undefined)	x	x	-1.6%	x
CCCCNCCOCCSc1ccc(Cl)cc1	-5.3%	-12.1%[57.5 µM]	-3.5%	-28.5%
COCc1c(C(=O)N2CCN(Cc3c(F)cccc3Cl)CC2)oc2ccccc12	-2.4%	-10.8%	23.6%	10µM*
O=C(Nc1c(-c2ccccc2)nc2ccccn12)c1ccccc1	5.3%	-13.9%	-2.9%	-1.6%
Cc1coc2c(C)c3oc(=O)c(CCC(=O)N4CCCCC4)c(C)c3cc12	2.9%	-33.0%	x	2.4%
Cc1ccc(NC2=Nc3ccccc3CS2)cc1	-9.8%	-17.5%[57.5 µM]	-17.6%	6.31µM*
Cc1ccc(NC(=S)/C(=C(\[O-])c2ccc(Cl)s2)[n+]2cccc(CO)c2)cc1C	-20.8%	i	-13.9%	u
CCc1nn2cc(-c3ccccc3)nc2s1	-5.4%	-25.9%	-14.8%	5.62µM*
CCOC(=O)c1ccc(N2C(=O)c3[nH]nc(-c4ccc(OC)cc4)c3C2c2ccc(C)cc2)cc1 (centres undefined)	-9.0%	i	-4.8%	u
CCc1ccc(NC(=O)c2ccc(F)c(S(=O)(=O)NC3CCCCCC3)c2)cc1	-28.6%	i	x	u
CC(C)N(Cc1nc(-c2ccccc2)no1)C(=O)C(Cl)(Cl)Cl	4.9%	-35.8%	10.6%	11.2µM*
Cc1sc2ncnc(SC(C)C(=O)N3c4ccccc4Sc4ccccc43)c2c1C (centres undefined)	-11.5%	i	0.0%	8.91µM*
CC(C)(C)NC(=O)C(c1ccccc1)n1c(=O)c(-c2ccccc2)nc2ccccc21 (centres undefined)	-1.7%	-15.1%	x	11.2µM*
OCCN(CCO)c1cc2c3ccccc3ccc2c2ccccc12	-3.0%	-9.9%	13.2%	10µM*
Cc1cccc(NC(=O)C(NS(=O)(=O)c2cccc3nsnc23)c2ccccc2)c1C (centres undefined)	0.2%	i	x	-23.6%
CCn1c(SCC(=O)c2cc(C)n(-c3ccc(C(=O)OC)cc3)c2C)nnc1-c1cccnc1	-14.3%	-24.3%	-1.8%	11.2µM*
CCOc1ccc(NC(=O)c2cccc(-n3cnnn3)c2)cc1	1.5%	i	-2.3%	3.9%
O=C(/C=C/c1cn(-c2ccccc2)nc1-c1cccc(Cl)c1)N1CCN(c2ccccn2)CC1	-8.8%	-32.6%	1.5%	7.08µM*
CC1=Nc2cc(C(=O)NC3CCCC3)ccc2Sc2ccc(Cl)cc21	u	-65.3%	x	1.58µM*

Compound activity from PubChem BioAssay.
